Source: PubChem (National Center for Advancing Translational Sciences (NCATS))
FMDV antiviral – antivirals against foot and mouth disease virus. FMDV antiviral cell-based qHTS. Potency, µM (titrated, usually from 57.9 µM), hits mostly inhibitors. 410,000 compounds, 1.2% hits; calls by dose curve; tested in HEK293T cells; note: read-out not given here; nearly all actives have a fitted effect of over 45% in size
HCV inh – inhibitors of hepatitis C virus infection; Huh7.5.1 HCVcc-Cre infection, luciferase reporter, 44 h; Potency, µM (highest dose often 41.8 µM), actives largely listed as inhibitors; 340,000 compounds, 3.4% hits; active = well fitted inhibition curve with a large enough effect; inconclusive = small, poorly fitted or top-dose-only effect, or another doubt; inactive = no such curve, though single readings can be large or run the other way
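Cells (1,000/well) were plated 4 h before compound, then infected with HCVcc-Cre virus (~0.5 moi). After 44 h further culture, infection was read as luciferase luminescence following a 15 min substrate incubation at room temperature.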
LASV entry inh – Lassa virus entry inhibition. Potency, µM (series often up to 37.9 µM), usual class: inhibitors. Lassa virus pseudotype entry inhibition, cell reporter. 300,000 compounds, 1.2% hits; calls by dose curve; tested in HEK293 cells; note: nearly all actives have a fitted effect of over 50% in size
HCMV inh – human cytomegalovirus inhibition; 410,000 compounds, 4.5% hits; activity change, negative = inhibition, % at 57.5 µM; HFF cells, HCMV-luciferase reporter, 72 h; stronger effect = lower value; AID 1259415; in the data active = activity change below about -60%; inconclusive = no clear call, values can overlap the other calls; inactive = above about -39%
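Inhibition of viral replication was scored as loss of reporter luminescence in HFFs infected with HCMV-luciferase (MOI 1 PFU/cell) for 72 h; compounds tested at 2 doses, normalized to buffer and Salinomycin controls.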
MARV entry inh – Marburg virus entry inhibition; Marburg virus pseudotyped entry inhibition, cell reporter; Potency, µM (highest dose often 37.8 µM), usual class: inhibitors; 300,000 compounds, 1.8% hits; calls by dose curve; tested in HEK293 cells
Numbers stand for hits; - = inactive; ? = inconclusive; . = no result shown. Sampled rows, rich in hits. Any-hit rate of the full collection: about 7.9%.

SMILES | FMDV antiviral | HCV inh | LASV entry inh | HCMV inh | MARV entry inh
CC1CCCN(C(=O)COC(=O)c2ccc(=O)n(Cc3ccccc3)n2)C1 (stereo unspecified) | - | - | - | - | -
CCC(C)NC(=O)c1ccc(N2CC3CC(C2)c2cccc(=O)n2C3)c(NC(=O)c2c(F)cccc2F)c1 (stereo unspecified) | - | . | . | - | .
O=c1cc(O)c2sc(Nc3ccc(F)cc3)nc2[nH]1 | - | - | ? | -92 | -
Cc1ccc(NS(=O)(=O)c2cccc(C(=O)N/N=C/c3c(C)nn(-c4ccccc4)c3N3CCCC3)c2)c(C)c1 | - | 12.6µM | ? | - | -
Cc1c(CCC(=O)NCCc2ccc(Cl)cc2)c(=O)oc2c(C)c(O)ccc12 | - | . | - | - | -
CC(Oc1ccccc1)C(=O)NNC(=O)c1ccccn1 (stereo unspecified) | - | ? | ? | ? | ?
Cc1nn(C(=O)c2cccc(F)c2)c(C)c1S(=O)(=O)N1CCOCC1 | - | . | - | -81 | .
COc1ccc(C2c3ccc(O)cc3Oc3ncn4nc(-c5cccnc5)nc4c32)cc1OC (stereo unspecified) | ? | 28µM | ? | - | ?
CC(C)(C)c1cc(-c2csc(Nc3ccccc3)[n+]2Cc2ccc(C(=O)O)cc2)cc(C(C)(C)C)c1O | 32µM | - | - | . | 11µM
COc1ccc(-n2c(=O)c3c4c(sc3n(Cc3cc(C)ccc3C)c2=O)CN(C(C)=O)CC4)c(OC)c1 | - | . | . | - | ?
COc1ccccc1CN1CCC2(CCC(CNC(=O)c3ccccc3N(C)C)O2)CC1 (stereo unspecified) | - | . | . | . | .
COC(=O)C1=CN(c2ccc(OC)cc2)C=C(C(=O)OC)C1c1ccc(C)c([N+](=O)[O-])c1 | ? | ? | ? | -78 | ?
COc1ccc(Nc2oc(COc3ccc(OC)cc3)nc2C#N)cc1 | - | ? | ? | -70 | 6.5µM
Cc1cc(C)cc(-c2cc3c(c(-c4c(O)c(-c5cc(C)cc(C)c5)cc5c4CCCC5)c2O)CCCC3)c1 | . | . | . | . | -
Cc1ccc(NC(=O)CCCOc2ccccc2)cc1S(=O)(=O)N1CCOCC1 | - | ? | . | - | .
Cc1ccnc(N/C=C(/NC(=O)c2ccccc2)C(=O)NN)n1 | - | - | - | -82 | -
N#Cc1ccc(N2Cc3ccccc3C2=NC(=O)c2cccs2)cc1 | - | ? | - | - | ?
O=C1CC(C(=O)N2CCCC(c3nc(-c4ccncc4)ncc3-c3ccccc3)C2)C2(CCCCC2)O1 (stereo unspecified) | - | . | . | . | .
O=C(N=Nc1c(O)[nH]c2ccc(Br)cc12)c1ccccc1-n1cccc1 | ? | 18µM | ? | ? | ?
CCn1c(CC(=O)Nc2ccccc2F)nnc1SCC(=O)Nc1nncs1 | - | - | ? | - | -
COc1ccc(C(C)(O)c2nc(-c3ccccc3)cs2)cc1 (stereo unspecified) | - | . | . | -78 | .
c1ccc(-c2nc3ccccc3n2C(c2ccccc2)c2nc3ccccc3[nH]2)cc1 (stereo unspecified) | - | . | . | - | .
CCOc1ccc(NC(=O)CN(C)C(=O)C(C)Oc2ccc(Cl)cc2)cc1OCC (stereo unspecified) | - | ? | ? | - | -
CCCCn1c(=N)n(CC(O)COc2ccccc2)c2ccccc21 (stereo unspecified) | ? | ? | ? | - | ?
Cn1c(=O)cc(OCCCC(=O)NCc2ccccn2)c2ccccc21 | - | - | - | - | -
SMILES | FMDV antiviral | HCV inh | LASV entry inh | HCMV inh | MARV entry inh
OC[C@@H]1CN(Cc2ccc(-c3ccccc3)cc2)C[C@H](n2cnc3c(NCc4ccc(F)cc4)ncnc32)O1 | 28µM | . | . | -85 | .
COc1ccc(CC(=O)Nc2ccccc2NC(=O)Cc2ccc(OC)cc2)cc1 | - | - | . | - | .
CCC1(c2ccccc2)NC(=O)N(CC(=O)Nc2cc(S(=O)(=O)N3CCCCC3)ccc2OC(C)C)C1=O (stereo unspecified) | - | 10µM | - | - | ?
O=C(C[n+]1cccc2ccccc21)c1ccc(NC(=O)c2ccccc2)cc1 | - | - | . | -83 | .
COc1ccc(-c2cn(-c3ccc(OC)cc3)c3[n+]2-c2ccccc2CC3)cc1 | 15.8µM | - | ? | -96.9 | ?
CC(C)(C)OC(=O)NCCCCCNC(=O)c1nc[nH]c1C(=O)N1CCc2ccccc2C1 | ? | - | . | - | .
COc1ccc(CCC(=O)NNC(=O)c2ccccn2)cc1OC | - | ? | - | - | ?
COc1ccc(NC(=O)Nc2ccc(C)cc2OC(F)F)cc1OC | - | 6.31µM | - | - | -
Cc1ccc(/C=N/n2c(COc3ccccc3)n[nH]c2=S)o1 | - | - | . | -90 | .
CCc1ccc(Sc2cc(C(=O)NCCCN3CCCC(C)C3)c3ccccc3n2)cc1 (stereo unspecified) | - | . | ? | -60.5 | .
CC(C)N(C)C1=CC(=O)C(N(C)C(C)C)=CC1=O | - | - | - | ? | ?
COc1ccc(NC(=O)C2CCN(C(=O)c3sc4nc[nH]c(=O)c4c3C)CC2)c(OC)c1 | - | . | - | - | .
CS(=O)(=O)c1nc(S(=O)(=O)c2ccc(Cl)cc2)c(N2CCCCCC2)s1 | - | - | - | ? | -
Cn1c(OCc2cccnc2)nc2c1c(=O)n(Cc1ccc(Cl)cc1)c(=O)n2C | ? | 11µM | 16µM | ? | ?
CC(Oc1cccc(Br)c1)C(=O)NNC(=O)c1ccccn1 (stereo unspecified) | - | 5.01µM | . | . | .
CSc1nsc(/C=C/Nc2ccc(O)cc2C)c1C#N | - | ? | . | - | .
Cn1nnnc1SCC(=O)NC1CCCCC1 | - | - | - | - | ?
O=C(COC(=O)/C=C/c1ccc(C(F)(F)F)cc1)NC(=O)NCc1ccco1 | ? | - | - | - | -
C[C@H](CO)N1C[C@H](C)[C@H](CN(C)Cc2cncnc2)Oc2ncc(C#CC3(O)CCCC3)cc2C1=O | - | . | . | - | .
CC(=O)NC1=C(NC2CCS(=O)(=O)C2)C(=O)c2ccccc2C1=O (stereo unspecified) | - | 7.1µM | - | - | ?
COc1cc(Cl)ccc1OCc1cc(C(=O)NCc2cc(C(C)C)no2)no1 | - | - | - | - | -
O=C(CN1CCN(c2ccccn2)CC1)Nc1cccc(Cl)c1Cl | - | - | 7.08µM | - | -
S=C(Nc1cccc2ccccc12)NN1CCCCCC1 | - | - | - | -63 | ?
CC(C)CNc1nnnc2c1sc1nc(N3CCOCC3)c3c(c12)CC(C)(C)SC3 | ? | 10µM | 14.1µM | ? | ?
Cc1cc(/C=C(\C#N)C(=O)NC2CCCCCC2)c(C)[nH]1 | - | - | - | - | ?
Cc1ccc(-n2nnc(-c3nsc(NC(=O)c4ccc(C)c(C)c4)n3)c2C)cc1 | - | . | ? | - | .
O=C(c1cc(-c2ccccc2)nc2ccccc12)N1N=C(C(F)F)CC1(O)C(F)F (stereo unspecified) | - | - | ? | - | -
OC(COc1ccc(OCC(O)CN2CCCCCC2)cc1)CN1CCCCCC1 (stereo unspecified) | - | 7.1µM | ? | . | 11µM
COc1cccc(N2CCN(C(=O)c3ccc(CS(=O)c4ccccc4Cl)o3)CC2)c1 (stereo unspecified) | - | ? | . | -95.6 | .
